Measured values reported in paper PMC4336329 (PLoS ONE, 2015).
Out of some 310,000 compounds screened, about 2,200 (0.71%) showed an effect of 50% or more. Effects have a minus sign here. The entries come from a sample that favours strong results as a whole.

What follows are molecules tested against human ether-à-go-go-related gene (hERG) potassium channel (human, UniProt Q12809) (assay: primary screen, population patch clamp on CHO cells stably expressing hERG; higher = less effect of the substance).
human ether-à-go-go-related gene (hERG) potassium channel, sequence (Q12809 whole entry, looked up): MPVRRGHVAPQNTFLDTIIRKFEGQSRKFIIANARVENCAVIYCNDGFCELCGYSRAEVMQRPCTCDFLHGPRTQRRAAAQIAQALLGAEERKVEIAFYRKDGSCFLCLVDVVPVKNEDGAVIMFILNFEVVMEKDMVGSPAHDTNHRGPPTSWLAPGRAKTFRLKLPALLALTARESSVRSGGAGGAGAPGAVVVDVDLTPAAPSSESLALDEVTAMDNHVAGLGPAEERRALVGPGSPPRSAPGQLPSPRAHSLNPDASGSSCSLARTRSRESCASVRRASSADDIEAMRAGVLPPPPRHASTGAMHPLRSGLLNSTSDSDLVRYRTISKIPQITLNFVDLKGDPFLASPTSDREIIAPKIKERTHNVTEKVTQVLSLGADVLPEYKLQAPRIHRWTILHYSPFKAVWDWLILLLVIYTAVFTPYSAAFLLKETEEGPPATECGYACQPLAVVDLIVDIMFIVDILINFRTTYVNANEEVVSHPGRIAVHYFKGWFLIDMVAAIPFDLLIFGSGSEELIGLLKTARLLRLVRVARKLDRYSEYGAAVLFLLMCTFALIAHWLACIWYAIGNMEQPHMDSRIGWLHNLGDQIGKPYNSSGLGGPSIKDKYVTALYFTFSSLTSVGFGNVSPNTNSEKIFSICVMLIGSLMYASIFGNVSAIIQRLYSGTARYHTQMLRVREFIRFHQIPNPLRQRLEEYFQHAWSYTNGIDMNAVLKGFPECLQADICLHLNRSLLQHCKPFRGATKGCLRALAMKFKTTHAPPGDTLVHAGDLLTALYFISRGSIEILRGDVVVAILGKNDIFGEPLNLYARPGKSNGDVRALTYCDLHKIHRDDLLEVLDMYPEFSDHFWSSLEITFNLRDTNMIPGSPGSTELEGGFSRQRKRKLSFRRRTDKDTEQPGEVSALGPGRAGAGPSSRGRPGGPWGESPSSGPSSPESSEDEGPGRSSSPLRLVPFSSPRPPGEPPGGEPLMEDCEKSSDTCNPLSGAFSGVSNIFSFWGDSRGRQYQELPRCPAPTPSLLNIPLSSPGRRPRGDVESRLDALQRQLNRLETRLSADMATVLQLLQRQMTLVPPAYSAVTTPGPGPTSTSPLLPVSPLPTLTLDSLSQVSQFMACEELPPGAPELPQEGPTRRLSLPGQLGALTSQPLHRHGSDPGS

SMILES | hERG current change (%, negative = inhibition) at 1uM
COc1ccc(/C=C2\SC(=S)N(CCC(=O)N3CCCCC3)C2=O)cc1 | -2.37%
Cc1ccc(C(=O)NC2CC3CCCC(C2)N3Cc2ccccc2)cc1 (stereo not drawn) | -6.55%
CCN1CCN(c2nc(-c3ccccn3)nc3ccccc23)CC1 | -17.5%
CC(=O)c1ccc2c(c1)OCCOCCOCCOCCO2 | -3.2%
O=C(Cn1c(=O)oc2ccccc21)Nc1ccc(Br)cc1 | 12.5%
N=c1c2c(-c3ccccc3)c(-c3ccccc3)n(Cc3ccccc3)c2ncn1CCCn1ccnc1 | -32%
O=C(Nc1ccccc1)N(CCCN1CCOCC1)Cc1cccs1 | -29.2%
CCCN1CCC(N2CCN(c3ccc([N+](=O)[O-])cc3)CC2)CC1 | -62.7%
O=C(/C=C/c1cccc([N+](=O)[O-])c1)N1CCN(Cc2ccccc2)CC1 | -20.3%
O=C(CN1CCN(Cc2ccccc2)CC1)Nc1ccc(F)c(F)c1.O=C(O)C(=O)O | -21.9%
COc1ccc(NC(=O)c2ccc(S(=O)(=O)NCc3cccnc3)cc2)cc1 | -13.3%
COc1ccc(CC2(CO)CCN(C(C)Cc3ccc(Cl)cc3)CC2)cc1 (stereo not drawn) | -80%
O=C(OCc1ccc([N+](=O)[O-])cc1)c1cc(S(=O)(=O)N2CCCCC2)ccc1N1CCOCC1 | -77.9%
Cc1cc(OCC(=O)NCCCn2ccnc2)c2c(C)cc(=O)oc2c1 | 14.7%
O=C(CSc1nnc(-c2ccco2)n1Cc1ccccc1)NC(=O)NCc1ccco1 | -15.6%
COC(=O)c1cc(Br)c(=O)n(-c2ccc(OC)cc2)c1 | 5.39%
CCCCCCCN1C(Nc2ccccc2)=NC[C@@H]1C | -55.2%
COCCCNC(=O)c1cc2c(=O)n3cccc(C)c3nc2n(C(C)C)c1=N | -46.1%
CCCCc1ccc(NC(=O)C(=O)NCCN2CCN(Cc3ccc([N+](=O)[O-])cc3)CC2)cc1 | -6.8%

SMILES | hERG current change (%, negative = inhibition) at 1uM
O=C(NCc1ccncc1)c1nc(-c2cccs2)no1 | -0.652%
O=C(NC1CC2CCCC(C1)N2S(=O)(=O)c1ccccc1)c1ccccc1 (stereo not drawn) | -9.46%
COc1cc(C(C)=O)ccc1OCC(O)CNCC1(N2CCCCC2)CCCCC1.O=C(O)C(=O)O (stereo not drawn) | 2.35%
C=CCc1ccc(OCC(O)CN2CCN(c3ccccc3)CC2)c(OC)c1.Cl (stereo not drawn) | -33.7%
Cc1c(-c2ccccc2)oc2c(C(=O)OCC(=O)Nc3cccc(F)c3)cccc2c1=O | 5.94%
O=C(Cn1nc(Br)nc1Br)c1ccccc1 | 10.2%
Cc1ccc2[nH]c3c(=O)n(CCC4=CCCCC4)cnc3c2c1 | 11%
O=C(N/C(=C/c1ccc2c(c1)OCO2)C(=O)N1CCOCC1)c1cccs1 | 9.57%
COC(=O)c1[nH]c2ccc(Cl)cc2c1NC(=O)CCN1CCOCC1 | 9.37%
O=C1CCN(Cc2ccccc2)CCN1[C@H](COc1ccccc1)c1ccccc1 | 2.66%
Cc1cc(C(=O)NC2CC(C)(C)Cc3c2cnn3-c2ccc(F)cc2)nn1C (stereo not drawn) | 5.91%
O=S(=O)(NCc1cccnc1)c1ccc(Br)c2ccccc12 | 7.97%
COC(=O)c1sccc1NC(=O)Nc1cccc(F)c1 | 9.69%
COC(=O)[C@@H]1C[C@]2(OC(=O)c3ccccc3)C=CC(=O)C[C@@H]2N1C(=O)OCc1ccccc1 | 11.9%
CC(=O)c1ccc(NC(=O)CSc2n[nH]c(-c3cccnc3)n2)cc1 | 14.1%
CCOC(=O)C1CCN(S(=O)(=O)c2ccc(Br)c(OCC)c2)CC1 | 0.854%
[O-]/C(=C(\C(=S)NCc1ccccc1)[n+]1ccccc1)c1ccc(Cl)s1 | 0.527%
CCOC(=O)C1(CCOc2ccccc2)CCN(Cc2ccc(OCC)c(CO)c2)CC1 | -82.4%
O=[N+]([O-])c1cccc(N(CC(O)CN2CCCC2)S(=O)(=O)c2ccccc2)c1 (stereo not drawn) | -25.9%

SMILES | hERG current change (%, negative = inhibition) at 1uM
CC1(C)CC(NC(=O)Cc2ccc(Cl)cc2)CC(C)(C)N1 | 16.7%
CCn1cc(/C=C/C(=O)Nc2c(C)nn(Cc3ccccc3C)c2C)cn1 | 15.5%
CCn1cc(CN2CCC(n3nccc3NC(=O)c3cccc(F)c3)CC2)cn1 | 6.11%
COc1ccc(/C=C(\NC(=O)c2ccc(C)cc2)C(=O)NCCCn2ccnc2)cc1 | -91.7%
COc1ccc(C(=O)N/C(=C\c2ccccc2)C(=O)NCCCn2ccnc2)cc1 | -18.2%
Cc1ccc(CNC(=O)N2CCN(c3ccc(C)cc3)CC2)cc1 | 14.1%
CCN(CC)CCNc1nc2c(c(=O)[nH]c(=O)n2C)n1CC(O)COc1ccc(Cl)cc1Cl (stereo not drawn) | -66.1%
COc1cc(/C=C2\SC(N3CCc4ccccc4C3)=NC2=O)cc(OC)c1OC | 5.93%
OC(COC(c1ccc(F)cc1)c1ccc(F)cc1)CN1CCc2ccccc2C1 (stereo not drawn) | -9.74%
Cc1cccc(C(=O)Nc2ccccc2SCC2CSc3nc4ccccc4c(=O)n32)c1 (stereo not drawn) | -66.5%
CSCCC(NC(=O)c1ccccc1)C(=O)NC1CCCC1 (stereo not drawn) | 4.81%
O=C(c1ccc2c(c1)OCCO2)N1CCN(c2ccc([N+](=O)[O-])cc2)CC1 | 1.16%
Cc1ccc(C(=O)N/C(=C/c2ccc(-c3ccc([N+](=O)[O-])cc3)o2)C(=O)NCCCN(C)C)cc1 | -78%
Cc1c(F)cccc1NC(=O)CSCC(=O)Nc1ccccc1 | 5.59%
CCOC(=O)C1CCN(C2CCN(C(=O)c3oc4c(F)cccc4c3C)CC2)CC1 | -67%
COc1cccc(N2CCN(C(=O)c3nc4nc(C)cc(C)n4n3)CC2)c1 | 8.37%
Cl.NS(=O)(=O)c1ccc(CCNCc2cc(Cl)ccc2OCc2ccccc2)cc1 | -59.3%
CCN1CCN(c2ccc(NC(=O)c3cccc(F)c3)cc2Cl)CC1 | -8.27%
Cc1ccc2nc3c(cc(C(=O)NCc4ccco4)c(=N)n3Cc3ccco3)c(=O)n2c1 | -86.5%
